# Laboratory results: PubChem BioAssay AID2685 (National Center for Advancing Translational Sciences (NCATS), 2010)
# Among all 320,000 compounds or so, about 2,100 (0.66%) were called active. Not shown: some 53% with an inconclusive outcome. Calls come from the whole dose curve; as a rule, active = well fitted inhibition curve with a large enough effect in the signal ratio, with a control signal flat (not every such curve was filed as active); inconclusive = small, poorly fitted or top-dose-only effect, or effect the other way, or a change in a side signal; inactive = flat fitted curve, though single readings scatter; the % refers to the signal ratio. Many of the other results were omitted from the sample, so actives are more common in it than they were.
# Experiment: qHTS Assay for Lipid Storage Modulators in Drosophila S3 Cells;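 for cell number change: cells counted by Cell Tracker Red CMTPX staining in the red channel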; for lipid storage change, negative = inhibition: % is set by controls: 0 for no effect and ±100 for the full control effect
# Conditions: BODIPY lipid droplet fluorescence, 18-24 h, cells fed with added oleic acid; cell number change: measured here: cell count max response; series mostly up to 46.1 µM
# Method in brief: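 Drosophila S3 cells got compounds at several concentrations plus oleic acid (400 uM solution). Laser-scanning cytometry with 488 nm excitation read lipid droplets at 500-530 nm and cells at 575-640 nm. Percent activity was relative to 20 uM Triacsin C.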
# Potency is the fitted concentration of half-maximal effect.
Compound,Potency,cell number change,"lipid storage change, negative = inhibition"
CCOC(=O)c1cc(-c2ccccc2)nn1Cc1cc(C)no1,inactive,-24%,
Cc1ccc(OCCCC(=O)Nc2ccc(N3CCOCC3)cc2)c(C)c1,inactive,,
NC(=O)c1ccc(Oc2ccc(Cl)cc2)c([N+](=O)[O-])c1,inactive,18.1%,
Cc1sc2nc(-c3cccs3)oc(=O)c2c1C,inactive,5.53%,
Cc1ccc(NC(=O)CS(=O)CC(=O)Nc2ccccc2-c2ccc(C)o2)cc1 (stereo not drawn),inactive,17.8%,
O=C(Nc1cccc(-c2cccc(Cl)c2)c1)C1CCN(CC2CCOC2)CC1 (stereo not drawn),inactive,26.5%,
CCn1c(SCC(=O)Nc2nccs2)nnc1-c1cc2cccc(OC)c2o1,1.84 µM (active),-5.05%,
COc1ccc(NC(=O)Nc2ccc(OC)cc2)cc1,inactive,-101%,
CC(C)c1c(C(=O)N/N=C/c2cccc(OCc3ccc(F)cc3)c2)nnn1-c1nonc1N,inactive,11.8%,
CCOc1ccc(-c2cc(N3C(=O)Nc4ccccc4N3O)on2)cc1,23.1 µM (active),24.4%,
CCOc1ccc(NC(=O)C2C(c3ccccc3)C2(Cl)Cl)cc1 (stereo not drawn),16.4 µM (active),-15.7%,
CCOc1ccc(C(C(=O)NCC2CCCO2)N(Cc2cccnc2)C(=O)c2snc(C(N)=O)c2N)cc1 (stereo not drawn),inactive,-2.82%,
COc1cc([N+](=O)[O-])ccc1NC(=O)CC1SC(=Nc2ccc(F)cc2)N(CCC2=CCCCC2)C1=O (stereo not drawn),23.1 µM (active),-22.5%,
COC(=O)c1ccc(NC(=O)CCc2nnc3ccc(N4CCC5(CC4)OCCO5)nn23)cc1,inactive,-17.4%,
O=C(N1CCCCC1)C12CC3CC(C1)CC(C(=O)N1CCCCC1)(C3)C2,inactive,5%,
S=C1NC2=C(CCCC2)C2(CCCCC2)N1,inactive,0.876%,
O=C(/C=C/c1cccnc1)c1ccc([N+](=O)[O-])cc1,inactive,10.1%,
CCC(C(=O)NCc1ccc(F)cc1)N(Cc1ccco1)C(=O)c1snc(C(N)=O)c1N (stereo not drawn),inactive,-6.14%,
CCN(CC)c1nc(-c2ccc(Cl)cc2)cc(C(F)(F)F)c1C#N,inactive,-4.2%,
O=C(O)c1ccc(Sc2nnc(-c3cccc(Br)c3)o2)c([N+](=O)[O-])c1,25.9 µM (active),-23.6%,
COC(=O)c1ccc(Cl)c(NC(=O)CN2CCOCC2)c1,inactive,-12.2%,
CCOc1ccc(NC(=O)CCN2CCCCC2)cc1,inactive,9.23%,
CN(C(=O)C1CCOC1)c1nnc(-c2ccncc2)s1 (stereo not drawn),inactive,,
CCS(=O)(=O)N1Cc2ccccc2CC1C(=O)Nc1ccc(NC(C)=O)cc1 (stereo not drawn),inactive,,
COc1ccc(/C=N/N=C2/NC(=O)CC(C(=O)O)S2)cc1 (stereo not drawn),inactive,,
O=S(=O)(NNC(=S)Nc1ccc(S(=O)(=O)Nc2ncccn2)cc1)c1ccc(Br)cc1,inactive,4.32%,
Cc1cc(C)cc(N2CC(C)(C)C2=O)c1,inactive,,
COc1ccc(CCNC(=O)CCCOc2cc(=O)n(C)c3ccccc23)cc1OC,inactive,11.7%,

Compound,Potency,cell number change,"lipid storage change, negative = inhibition"
Cc1ccc(NC(=O)COC(=O)C2CCC(=O)N2)c(S(=O)(=O)N2CCOCC2)c1 (stereo not drawn),3.66 µM (active),2.3%,
O=C(CCN1CCCC1)Nc1cccc(Br)c1,inactive,-0.144%,
COC(=O)CCCCCN1C(=O)NC(c2ccccc2)C(C(=O)OCc2ccccc2)=C1C (stereo not drawn),inactive,10%,
O=C(NC(NC(=S)Nc1c(Cl)cccc1Cl)C(Cl)(Cl)Cl)c1cccc([N+](=O)[O-])c1 (stereo not drawn),3.66 µM (active),18.3%,
Cc1ccc(CNC(=O)CN2C(=O)c3ccccc3S2(=O)=O)cc1,inactive,20.7%,
CC(C)CC(NC(=O)COc1ccccc1)C(=O)O (stereo not drawn),inactive,23.7%,
CCOC(=O)Cn1cnc2scc(-c3ccc(C)c(C)c3)c2c1=O,inactive,4.4%,
CNC(=O)NC(=O)COc1ccc2oc3c(c2c1)CCCC3,0.58 µM (active),18.9%,
O=C(NCCc1ccc(Cl)cc1)c1ccc(CS(=O)Cc2ccc(Cl)cc2)o1 (stereo not drawn),inactive,,
CC(C)CNC(=O)c1ccc(Cl)c(Cl)c1,inactive,-14.4%,
CN(C1CCCC1)C1CCN(C(=O)CNC(=O)/C=C/c2cccc(C(F)(F)F)c2)CC1,inactive,8.56%,
CC(C)c1nc(SCC(=O)N2CCOCC2)c2c(=O)n(C)c(=O)n(C)c2n1,,5.66%,8.15% [at 9.22 µM] (inactive)
COc1cc(S(=O)(=O)NCc2ccncc2)c(OC)cc1Cl,inactive,12.7%,
Cc1cc(C)cc(NC(=O)CN2CCN(c3ccccn3)CC2)c1,16.4 µM (active),-2.33%,
CSc1nc(-c2ccc(Cl)cc2)c(C#N)c(=O)[nH]1,inactive,-0.138%,
CCOC(=O)c1sc(NC(=O)c2ccccc2OCC)nc1C,inactive,6.73%,
CCN(CC)C(=O)CSc1nc(C)cc(-c2cccs2)c1C#N,inactive,-17.5%,
CCc1cc(C(=O)OC)c(NC(=O)CN2CCN(C(=O)c3ccco3)CC2)s1,inactive,13.8%,
CCOC(=O)Cc1csc(NC(=S)NC(=O)c2cc(OC)c(OC)c(OC)c2)n1,inactive,-1.2%,
CCOc1ccccc1NCc1cc(=O)oc2cc(C)ccc12,inactive,-3.97%,
O=C(NCCCN1CCCCC1)C1CCN(S(=O)(=O)N2CCC3(CC2)OCCO3)CC1,inactive,-12.2%,
O=S(=O)(Nc1ccc(Br)cc1)c1cccc(NC(=S)NCCN2CCOCC2)c1,inactive,13%,
CC(C)CN(C(=O)CCC(=O)OCC(=O)N(C)c1ccccc1)c1c(N)n(CC(C)C)c(=O)[nH]c1=O,inactive,,
COC(=O)c1c(NC(=O)CN2C(=O)NC3(CCCCC3C)C2=O)sc2c1CCC2 (stereo not drawn),1.84 µM (active),2.22%,
O=C(Nc1ccc(N2CCCC2)c(Cl)c1)c1ccc([N+](=O)[O-])o1,inactive,2.06%,
CSCC[C@H](NC(=O)Nc1cccc(Br)c1)C(=O)O,inactive,8.72%,
CC(C)(C)OC(=O)NCCCC(CCCNC(=O)OC(C)(C)C)C(=O)O,16.4 µM (active),-6.12%,
